In PubChem BioAssay (Tox21) one finds Potency and outcome data, which are given here for 21 compounds.

Where “and” joins values, the source holds several entries; their conditions need not be identical. Equal entries are not always repeated. Inconclusive results are not listed. Some structures have more than one record in an assay (separate samples or runs), and their calls can disagree. Calls of active or inactive are those of the source. Unless noted, calls come from the whole dose curve; as a rule, active = well fitted curve in the direction sought with a large enough effect in the repeat runs; inconclusive = weak or mixed curves; inactive = no such curve, though single readings can be large; an effect the other way counts as inactive or inconclusive.

Test [1] in a line: qHTS assay to identify aromatase inhibitors - cell viability counter screen (AID 743084).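 Note: cells stimulated with testosterone during compound exposure; nearly all actives have a fitted effect of over 55% in size.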
Test [2] has as its target Aryl hydrocarbon receptor (Homo sapiens) (UniProt P35869). As to the kind of experiment: qHTS assay to identify small molecule that activate the aryl hydrocarbon receptor (AhR) signaling pathway (AID 743085).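 For activation: HG2L7.5c1 human HepG2 liver cells with stably integrated DRE-driven firefly reporter; series mostly up to about 70 µM.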 Note: nearly all actives have a fitted effect of over 15% in size. Note: potency is the fitted concentration of half-maximal effect. The procedure, abridged:
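Reporter assay in engineered HepG2 line HG2L7.5c1, whose plasmid carries twenty dioxin responsive elements upstream of firefly luciferase. Treatment lasted 24 h at 37C; ONE-Glo luminescence gauged induction.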
Background: In qHTS, concentration-response curves come from the screen itself.

Test [3] can be described thus: qHTS assay to identify small molecule that activate the aryl hydrocarbon receptor (AhR) signaling pathway - cell viability counter screen (AID 743086).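 Note: HepG2 liver cells carrying the AhR DRE luciferase reporter; series mostly up to about 70 µM; nearly all actives have a fitted effect of over 45% in size.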 The procedure, abridged:
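Cytotoxicity counter screen: CellTiter-Fluor signal (30 min, 37 C) in 4000 HepG2 cells/well carrying the DRE-luciferase reporter, following 24 h compound exposure at 37 C.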

Test [4] addresses Peroxisome proliferator-activated receptor gamma (Homo sapiens) (UniProt P37231). As to the kind of experiment: qHTS assay to identify small molecule agonists of the peroxisome proliferator-activated receptor gamma (PPARg) signaling pathway (AID 743094; active = well fitted activation curve with a large enough effect in the signal ratio in the repeat runs, not every such curve was filed as active; the % refers to the signal ratio). The procedure, abridged: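 Agonism was assessed in a beta-lactamase reporter system, HEK293H cells with a stably integrated UAS-bla construct under PPARg control; the 17 h treatment at 37C preceded a 1 h room-temperature FRET substrate read.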

The target is the same in test [5]. As to the kind of experiment: qHTS assay to identify small molecule antagonists of the peroxisome proliferator-activated receptor gamma (PPARg) signaling pathway (AID 743191; calls by dose curve; note: series mostly up to about 63 µM; nearly all actives have a fitted effect of over 30% in size). Summed up: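 Beta-lactamase reporter under UAS control in HEK293H PPARg-bla cells; compound treatment 17 h at 37C. Read-out: fluorescence intensity after 1 h room-temperature incubation with LiveBLAzer B/G FRET substrate.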

Test [6] in a line: qHTS assay to identify small molecule antagonists of the peroxisome proliferator-activated receptor gamma (PPARg) signaling pathway - cell viability counter screen (AID 743194). Note: nearly all actives have a fitted effect of over 55% in size. The procedure, abridged:
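Viability was measured as CellTiter-Glo luminescence in GeneBLAzer PPARg UAS-bla HEK293H cells. These cells had been exposed 17 h at 37 C to compounds together with rosiglitazone at 50 nM final, with the beta-lactamase readout taken in the same wells.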

Test [7] is described as follows: qHTS assay for small molecule agonists of the antioxidant response element (ARE) signaling pathway (AID 743202; active = well fitted activation curve with a large enough effect in the signal ratio in the repeat runs, not every such curve was filed as active; the % refers to the signal ratio; note: potency is the fitted concentration of half-maximal effect). The procedure, abridged: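 After 16 hours of compound treatment at 37 C, HepG2 cells with a stably integrated ARE-driven beta-lactamase reporter were loaded 2 hours at room temperature with LiveBLAzer B/G FRET substrate and fluorescence intensity measured.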

The nature of test [8]: qHTS assay for small molecule agonists of the antioxidant response element (ARE) signaling pathway - cell viability counter screen (AID 743203; calls by dose curve; note: nearly all actives have a fitted effect of over 55% in size). The procedure, abridged: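 ATP content via CellTiter-Glo luminescence served as the viability measure. Cells: ARE-bla HepG2, 2,000 per well. Exposure: 16 hrs, 37C/5% CO2.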
Test [9] in a line: qHTS assay for small molecule activators of the heat shock response signaling pathway - cell viability counter screen (AID 743209). Note: nearly all actives have a fitted effect of over 50% in size. The procedure, abridged:
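Compounds dissolved in DMSO were added to overnight-plated HSE-bla HeLa cells and left 5 h at 37 C. Cell viability was quantified by luminescence using CellTiter-Glo.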

Test [10] can be described thus: qHTS assay for small molecule activators of the heat shock response signaling pathway (AID 743210; active = well fitted activation curve with a large enough effect in the signal ratio in the repeat runs, with a control signal flat, not every such curve was filed as active; the % refers to the signal ratio; note: series mostly up to about 63 µM). The procedure, abridged: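 Compound exposure lasted 5 h at 37 C in HeLa cells carrying a heat-shock-element-driven beta-lactamase reporter. Read-out: fluorescence intensity after 2.5 h room-temperature loading with LiveBLAzer B/G FRET substrate.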

Chain of Peroxisome proliferator-activated receptor gamma (Homo sapiens) (P37231 whole entry, looked up): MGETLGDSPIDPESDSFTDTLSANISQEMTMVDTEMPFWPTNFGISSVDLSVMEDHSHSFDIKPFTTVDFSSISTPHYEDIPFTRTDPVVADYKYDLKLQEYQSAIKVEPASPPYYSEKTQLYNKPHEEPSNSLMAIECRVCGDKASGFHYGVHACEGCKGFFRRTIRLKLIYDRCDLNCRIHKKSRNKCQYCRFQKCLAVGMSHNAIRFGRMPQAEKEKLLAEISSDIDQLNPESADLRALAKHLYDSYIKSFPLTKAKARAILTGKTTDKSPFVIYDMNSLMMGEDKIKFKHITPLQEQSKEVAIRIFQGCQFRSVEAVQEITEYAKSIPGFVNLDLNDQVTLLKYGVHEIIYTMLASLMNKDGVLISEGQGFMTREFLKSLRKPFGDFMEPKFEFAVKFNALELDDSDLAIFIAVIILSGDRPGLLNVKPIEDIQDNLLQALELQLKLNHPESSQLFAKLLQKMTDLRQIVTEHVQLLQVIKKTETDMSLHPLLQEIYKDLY
Chain of Aryl hydrocarbon receptor (Homo sapiens) (P35869 whole entry, looked up): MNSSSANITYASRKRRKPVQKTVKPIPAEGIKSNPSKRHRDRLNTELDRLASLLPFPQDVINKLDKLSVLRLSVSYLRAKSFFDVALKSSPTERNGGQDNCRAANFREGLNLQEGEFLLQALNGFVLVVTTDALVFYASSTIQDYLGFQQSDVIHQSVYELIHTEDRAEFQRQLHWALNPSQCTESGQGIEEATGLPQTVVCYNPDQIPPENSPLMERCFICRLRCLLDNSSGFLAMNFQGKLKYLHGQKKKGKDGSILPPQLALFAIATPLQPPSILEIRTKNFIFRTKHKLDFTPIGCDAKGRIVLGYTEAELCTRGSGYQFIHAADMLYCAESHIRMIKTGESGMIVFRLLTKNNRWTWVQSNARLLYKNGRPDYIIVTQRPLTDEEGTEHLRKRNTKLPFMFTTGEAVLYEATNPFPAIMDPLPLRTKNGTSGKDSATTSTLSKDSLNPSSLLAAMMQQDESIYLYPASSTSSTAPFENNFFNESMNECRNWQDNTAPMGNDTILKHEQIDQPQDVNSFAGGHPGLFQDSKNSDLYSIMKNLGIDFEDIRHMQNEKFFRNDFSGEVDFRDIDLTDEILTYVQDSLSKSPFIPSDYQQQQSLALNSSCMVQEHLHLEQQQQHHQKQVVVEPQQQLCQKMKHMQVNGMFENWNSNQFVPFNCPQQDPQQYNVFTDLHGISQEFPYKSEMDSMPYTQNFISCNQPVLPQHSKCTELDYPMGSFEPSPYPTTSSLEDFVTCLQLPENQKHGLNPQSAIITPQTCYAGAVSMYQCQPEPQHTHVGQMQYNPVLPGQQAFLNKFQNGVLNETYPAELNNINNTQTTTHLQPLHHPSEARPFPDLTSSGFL

Take `O=[N+]([O-])c1cc([As](=O)(O)O)ccc1O`: the Potency result in [1], in [2], in test [5], in test [7], in [8] and in [9] was “inactive” throughout. The Potency entry in [10] was “inactive”. The compound was classed as inactive in test [3], in test [4] and in [6].

In the case of `C=CCN=C=S`, the Potency entry in test [1], in [2], in test [5], in [7], in [8] and in test [9] was “inactive” in each case. The Potency result in [10] was “inactive”. Also, the compound was called inactive in [3], in [4] and in test [6].

`Nc1cc(Cl)cc(Cl)c1`: the Potency result in test [1], in test [2], in test [7], in test [8], in test [9] and in test [10] was “inactive” in each case. In addition, the call in [3], in [4] and in test [6] was inactive.

Consider `Cc1cccc(C)c1NC(=O)CN1CCCC1=O`, for which the Potency entry in test [1], in [2], in test [7], in test [8] and in test [9] was “inactive” in each case. The compound was called inactive in test [3], in test [4] and in test [6].

In the case of `C=CC#N`, the Potency entry in [1], in test [2], in test [5], in test [7], in test [8] and in test [10] was “inactive” each time. Besides, the result in test [3], in [4] and in test [6] was inactive.

`COC(C)(C)CCCC(C)C/C=C/C(C)=C/C(=O)OC(C)C` (centres undefined): the Potency entry in test [1], in test [7] and in [8] was “inactive” throughout. The Potency entry in [2] is “inactive and 60.1 µM (active)”. Further, the compound was called inactive in test [3], in test [4] and in test [6].

Regarding `CCNc1nc(Cl)nc(NC(C)C)n1`, the Potency result in test [1], in [2], in test [5], in [7], in [8] and in test [9] was “inactive” each time. Further, the Potency entry in test [10] is “inactive”. The compound was called inactive in test [3], in test [4] and in [6].

`CN(C)NC(=O)CCC(=O)O`: the Potency result in [1], in test [2], in [5], in test [7], in [8] and in test [10] was “inactive” in each case. The call in test [3], in test [4] and in [6] was inactive.

Turning to `CCOP(=S)(OCC)Oc1ccc([N+](=O)[O-])cc1`, the Potency entry in test [1], in test [5], in test [7], in test [8] and in test [10] was “inactive” in each case. Moreover, the Potency in test [2] is 31 µM (active) and 10.6 µM (active). For the same compound, the compound was classed as inactive in [3], in test [4] and in test [6].

As to `c1ccc2c(c1)CCCC2`, the Potency entry in test [1], in [2], in test [5], in test [7], in test [8] and in [10] was “inactive” each time. Further, the call in test [3], in [4] and in test [6] was inactive.

Take `COP(=S)(OC)SCN1C(=O)c2ccccc2C1=O`: the Potency result in test [1], in test [2], in test [5], in test [7], in test [8] and in test [10] was “inactive” each time. The outcome in test [3], in test [4] and in test [6] was inactive.

With `O=[N+]([O-])c1ccc(Cl)c(Cl)c1`, the Potency entry in test [1], in test [2], in [7], in test [8], in test [9] and in test [10] was “inactive” in each case. Besides, the compound was called inactive in test [3], in [4] and in [6].

As to `C[C@H]1C(=O)O[C@@H]2CCN3CC=C(COC(=O)[C@](C)(O)[C@]1(C)O)[C@H]23`, the Potency entry in test [1], in test [2], in test [5], in [7], in test [8] and in [9] was “inactive” throughout. Moreover, the Potency entry in test [10] is “inactive”. Also, the result in [3], in test [4] and in test [6] was inactive.

As for `O=C(O)c1cc(Oc2ccc(C(F)(F)F)cc2Cl)ccc1[N+](=O)[O-]`, the Potency entry in [1], in [2], in test [7], in [8], in test [9] and in test [10] was “inactive” in each case. Further, the compound was called inactive in test [3], in test [4] and in test [6].

For the compound `CN(C)C(=O)C(c1ccccc1)c1ccccc1`, the Potency entry in test [1], in [2], in [5], in test [7], in [8] and in [9] was “inactive” in each case. In test [10], the Potency result was “inactive”. The compound was classed as inactive in test [3], in test [4] and in test [6].

Consider `OC[C@@H](O)[C@H]1O[C@@H]2O[C@H](C(Cl)(Cl)Cl)O[C@@H]2[C@H]1O`, for which the Potency result in [1], in [2], in test [7], in test [8], in test [9] and in [10] was “inactive” each time. In addition, the compound was classed as inactive in test [3], in [4] and in test [6].

For the compound `CC(C)c1cccc(C(C)C)c1O`, the Potency result in test [1], in test [2], in test [5], in [7], in test [8] and in [10] was “inactive” in each case. Also, the result in test [3], in [4] and in test [6] was inactive.

Regarding `Cc1ccc(N=C=O)cc1N=C=O`, the Potency entry in [1], in test [5], in [7] and in test [8] was “inactive” throughout. The Potency in test [2] is 25 µM (active) and 1.08 µM (active). The compound was classed as inactive in test [3], in test [4] and in [6].

On to `OCc1ccco1`, for which the Potency result in test [1], in [2], in test [5], in test [7], in test [8] and in [9] was “inactive” throughout. Moreover, the Potency result in test [10] is “inactive”. In addition, the outcome in [3], in [4] and in [6] was inactive.

`COC(=O)Nc1cccc(OC(=O)Nc2cccc(C)c2)c1`: the Potency entry in test [1], in [8] and in [9] was “inactive” in each case. In addition, the Potency is 27.3 µM (active) and 2.73 µM (active) in [2]; 48.6 µM (active) and inactive in test [7]. Moreover, the result in [3], in test [4] and in test [6] was inactive.

Turning to `CNC(=O)O/N=C/C(C)(C)SC`, the Potency entry in test [1], in test [2], in test [7], in test [8] and in test [9] was “inactive” each time. Moreover, the outcome in test [3], in test [4] and in test [6] was inactive.
